The panel holds about 83,000 compounds, 20% with a hit somewhere; the sample as a whole holds those more often.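 Method: cells in 96-well plates; compound added at one concentration; 48 h incubation; percent growth measured; values under 10 scored active.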 Calls of active or inactive are those of the source.
How the values were obtained:
Experiment in all cases: NCI-60 one-dose screen, 48 h (100 = growth as untreated, 0 = no growth, -100 = all killed)
Details in all cases: 10 µM unless noted
SK-MEL-2 melanoma = system: SK-MEL-2 melanoma
EKVX NSCLC = system: EKVX NSCLC
SN12C renal = system: SN12C renal
TK-10 renal = system: TK-10 renal
ACHN renal = system: ACHN renal
CAKI-1 renal = system: CAKI-1 renal
A498 renal = system: A498 renal
MOLT-4 leukemia = system: MOLT-4 leukemia
SR leukemia = system: SR leukemia
RPMI-8226 leukemia = system: RPMI-8226 leukemia
OVCAR-8 ovarian = system: OVCAR-8 ovarian
OVCAR-5 ovarian = system: OVCAR-5 ovarian
OVCAR-4 ovarian = system: OVCAR-4 ovarian
SK-OV-3 ovarian = system: SK-OV-3 ovarian
IGROV1 ovarian = system: IGROV1 ovarian
OVCAR-3 ovarian = system: OVCAR-3 ovarian
HS 578T breast = system: HS 578T breast
NCI/ADR-RES ovarian = system: NCI/ADR-RES ovarian
CCRF-CEM leukemia = system: CCRF-CEM leukemia
UO-31 renal = system: UO-31 renal

Measured: growth

CC(=O)[C@@H]1CC[C@]2(COS(=O)(=O)c3ccc(C)cc3)CC[C@]3(C)[C@H](CC[C@@H]4[C@@]5(C)CCCNC(C)(C)[C@@H]5CC[C@]43C)[C@@H]12
active: SR leukemia -24.6%
inactive: SK-MEL-2 melanoma 105% | EKVX NSCLC 94% | SN12C renal 78% | TK-10 renal 106% | ACHN renal 87.1% | CAKI-1 renal 82.7% | A498 renal 85.9% | MOLT-4 leukemia 21.9% | RPMI-8226 leukemia 46.4% | OVCAR-8 ovarian 84% | OVCAR-5 ovarian 81% | OVCAR-4 ovarian 60.6% | SK-OV-3 ovarian 91.1% | IGROV1 ovarian 58.2% | OVCAR-3 ovarian 88.1% | HS 578T breast 81.7% | NCI/ADR-RES ovarian 78.8%

CCOC(=O)/C=C/c1cc2cc(-c3csc4ccccc34)ccc2[nH]1
inactive: SK-MEL-2 melanoma 101% | EKVX NSCLC 72.7% | SN12C renal 91.8% | TK-10 renal 121% | ACHN renal 90.8% | CAKI-1 renal 69.4% | A498 renal 89.8% | MOLT-4 leukemia 12.2% | RPMI-8226 leukemia 47.4% | OVCAR-8 ovarian 19.6% | OVCAR-5 ovarian 101% | OVCAR-4 ovarian 92.3% | SK-OV-3 ovarian 132% | OVCAR-3 ovarian 77.1% | HS 578T breast 67.2% | NCI/ADR-RES ovarian 30.8%
active: SR leukemia 0.282%

COc1ccc(N2CCN(c3nc(-c4cc(OC)c(OC)c(OC)c4)nc4ccccc34)CC2)cc1
inactive: SK-MEL-2 melanoma 93.6% | EKVX NSCLC 85% | SN12C renal 90.1% | ACHN renal 90.6% | CAKI-1 renal 84.1% | A498 renal 79.5% | CCRF-CEM leukemia 91.3% | SR leukemia 42.6% | RPMI-8226 leukemia 54.8% | OVCAR-8 ovarian 71.1% | OVCAR-5 ovarian 93.5% | OVCAR-4 ovarian 88% | SK-OV-3 ovarian 91.4% | IGROV1 ovarian 97% | OVCAR-3 ovarian 94.6% | HS 578T breast 65.2% | NCI/ADR-RES ovarian 65.3%

O=C(NCCCNc1cc(-c2cn(-c3ccccc3)nc2-c2cccc(O)c2)ccn1)c1ccccc1
inactive: SK-MEL-2 melanoma 26.8% | EKVX NSCLC 47.6% | SN12C renal 61.1% | TK-10 renal 67.3% | ACHN renal 45.8% | CAKI-1 renal 37.3% | A498 renal 31.1% | CCRF-CEM leukemia 36.6% | OVCAR-8 ovarian 27.5% | OVCAR-5 ovarian 63.3% | OVCAR-4 ovarian 38.1% | SK-OV-3 ovarian 37.7% | IGROV1 ovarian 50.8% | OVCAR-3 ovarian 45.8% | NCI/ADR-RES ovarian 25.8%
active: SR leukemia -25.8% | RPMI-8226 leukemia -7.45% | HS 578T breast -6.38%

Cc1ccc(NS(=O)(=O)c2ccc3c(c2)C(=O)CC(c2ccc(C(=O)C(C)C)cc2)N3)cc1C (stereo not given)
inactive: SK-MEL-2 melanoma 64.2% | EKVX NSCLC 22.7% | SN12C renal 76.4% | TK-10 renal 77.9% | ACHN renal 55.1% | CAKI-1 renal 55.9% | A498 renal 45.2% | CCRF-CEM leukemia 50.3% | MOLT-4 leukemia 54.5% | OVCAR-8 ovarian 73.4% | OVCAR-5 ovarian 80.1% | OVCAR-4 ovarian 62.9% | SK-OV-3 ovarian 74.4% | IGROV1 ovarian 66.8% | OVCAR-3 ovarian 74.4% | HS 578T breast 73.2% | NCI/ADR-RES ovarian 56.3%

O=C(Nc1cccc(Cl)c1)c1cc(N=Nc2ccc([N+](=O)[O-])cc2Cl)ccc1O
inactive: EKVX NSCLC 70.2% | SN12C renal 82.1% | TK-10 renal 136% | ACHN renal 82.4% | CAKI-1 renal 100% | A498 renal 69.5% | CCRF-CEM leukemia 21.3% | SR leukemia 20.7% | OVCAR-8 ovarian 15.6% | OVCAR-5 ovarian 112% | OVCAR-4 ovarian 59.9% | SK-OV-3 ovarian 93.1% | IGROV1 ovarian 22.9% | OVCAR-3 ovarian 85% | HS 578T breast 54% | NCI/ADR-RES ovarian 67.6%
active: SK-MEL-2 melanoma -26.6% | RPMI-8226 leukemia 3.54%

O=C(N/N=C/c1ccncc1)c1ccc(C(F)(F)F)nc1Nc1cccc(C(F)(F)F)c1
active: SK-MEL-2 melanoma -10.9% | CAKI-1 renal 6.02% | MOLT-4 leukemia 6.05% | SR leukemia 2.02% | RPMI-8226 leukemia -64.1% | OVCAR-8 ovarian -4.88% | OVCAR-4 ovarian -0.699% | IGROV1 ovarian -35.9% | OVCAR-3 ovarian 1.03% | NCI/ADR-RES ovarian -10.7%
inactive: EKVX NSCLC 18.4% | SN12C renal 37.7% | TK-10 renal 16.8% | ACHN renal 17.1% | A498 renal 35.3% | OVCAR-5 ovarian 24.7% | SK-OV-3 ovarian 32.1% | HS 578T breast 44.4%

CC(=O)N1C(=S)NC(=O)C1Cn1c(-c2ccccc2)nc2ccccc21 (stereo not given)
inactive: SK-MEL-2 melanoma 109% | EKVX NSCLC 96.3% | SN12C renal 98.6% | TK-10 renal 121% | ACHN renal 100% | CAKI-1 renal 90.4% | A498 renal 70.7% | CCRF-CEM leukemia 97.1% | MOLT-4 leukemia 96.5% | RPMI-8226 leukemia 97.3% | OVCAR-8 ovarian 102% | OVCAR-5 ovarian 103% | OVCAR-4 ovarian 102% | SK-OV-3 ovarian 94.3% | IGROV1 ovarian 92.5% | OVCAR-3 ovarian 101% | HS 578T breast 96% | NCI/ADR-RES ovarian 102%

Cc1ccc(/C=C2\C(=O)N(C)c3ccc(S(=O)(=O)Nc4ccc(C(C)(C)C)cc4)cc32)s1
active: OVCAR-4 ovarian -1.02% | HS 578T breast -5.78%
inactive: SK-MEL-2 melanoma 90.3% | EKVX NSCLC 54.3% | SN12C renal 36.7% | TK-10 renal 70.2% | ACHN renal 59.8% | CAKI-1 renal 55.2% | A498 renal 75.9% | CCRF-CEM leukemia 65.6% | OVCAR-8 ovarian 29.5% | OVCAR-5 ovarian 69.4% | SK-OV-3 ovarian 76.4% | IGROV1 ovarian 63.9% | OVCAR-3 ovarian 11.4% | NCI/ADR-RES ovarian 62.1%

O=C(COc1ccc(/C=C2\Oc3ccccc3C2=O)cc1)Nc1nc2ccccc2s1
active: CAKI-1 renal -83% | MOLT-4 leukemia -48.8% | SR leukemia -71.9% | RPMI-8226 leukemia -56.8%
inactive: SK-MEL-2 melanoma 106% | EKVX NSCLC 42.8% | SN12C renal 64.4% | TK-10 renal 134% | ACHN renal 72.7% | A498 renal 115% | OVCAR-8 ovarian 18.8% | OVCAR-5 ovarian 67.8% | OVCAR-4 ovarian 89.9% | SK-OV-3 ovarian 116% | OVCAR-3 ovarian 66.5% | HS 578T breast 88.5% | NCI/ADR-RES ovarian 75.5%

CC(C)Sc1nc(NNC(N)=S)c(C#N)c(-c2ccc(F)cc2)n1
inactive: SK-MEL-2 melanoma 103% | EKVX NSCLC 96.7% | SN12C renal 96.1% | TK-10 renal 96.3% | ACHN renal 94.3% | CAKI-1 renal 88.8% | A498 renal 61.7% | CCRF-CEM leukemia 93.2% | MOLT-4 leukemia 95.7% | OVCAR-8 ovarian 97.4% | OVCAR-5 ovarian 88.3% | OVCAR-4 ovarian 102% | SK-OV-3 ovarian 83.9% | IGROV1 ovarian 97.1% | OVCAR-3 ovarian 113% | HS 578T breast 101% | NCI/ADR-RES ovarian 99%

Cc1ccc(C2SCC(=O)N2Cc2ccccc2)cc1 (stereo not given)
inactive: SK-MEL-2 melanoma 100% | EKVX NSCLC 89.5% | SN12C renal 94.8% | TK-10 renal 99.5% | ACHN renal 100% | CAKI-1 renal 84.4% | CCRF-CEM leukemia 79.2% | MOLT-4 leukemia 84% | RPMI-8226 leukemia 96.7% | OVCAR-8 ovarian 98.8% | OVCAR-5 ovarian 101% | OVCAR-4 ovarian 98.9% | SK-OV-3 ovarian 103% | IGROV1 ovarian 102% | OVCAR-3 ovarian 116% | HS 578T breast 103% | NCI/ADR-RES ovarian 103%

COc1ccc(NC(=O)CSc2nc(C)c(C(C)=O)n2-c2ccc(Cl)cc2)cc1
inactive: SK-MEL-2 melanoma 102% | SN12C renal 92.5% | UO-31 renal 102% | TK-10 renal 125% | ACHN renal 99% | CAKI-1 renal 97.8% | A498 renal 75.6% | CCRF-CEM leukemia 108% | MOLT-4 leukemia 91% | RPMI-8226 leukemia 97.3% | OVCAR-8 ovarian 88.7% | OVCAR-5 ovarian 98.6% | OVCAR-4 ovarian 85.3% | IGROV1 ovarian 95.1% | OVCAR-3 ovarian 100% | HS 578T breast 90.4% | NCI/ADR-RES ovarian 89.4%

CN1C(=O)N(C)C2C1NN=c1s/c(=C\c3ccccc3)c(=O)n12 (stereo not given)
active: A498 renal 4.23% | OVCAR-3 ovarian 8.76%
inactive: SK-MEL-2 melanoma 48.4% | SN12C renal 50.1% | TK-10 renal 10% | ACHN renal 29.4% | CAKI-1 renal 33.5% | CCRF-CEM leukemia 42.2% | MOLT-4 leukemia 58.1% | RPMI-8226 leukemia 61.6% | OVCAR-8 ovarian 60% | OVCAR-5 ovarian 66.6% | OVCAR-4 ovarian 66.6% | SK-OV-3 ovarian 47.6% | IGROV1 ovarian 46.4% | HS 578T breast 40.7% | NCI/ADR-RES ovarian 32.5%

Cc1ccc2nc(C)c(-c3nnc(SCc4ccc(C#N)cc4)o3)n2c1
inactive: SK-MEL-2 melanoma 101% | SN12C renal 92.9% | UO-31 renal 67% | TK-10 renal 120% | ACHN renal 88.4% | CAKI-1 renal 85.3% | A498 renal 72% | CCRF-CEM leukemia 117% | MOLT-4 leukemia 101% | RPMI-8226 leukemia 93.6% | OVCAR-8 ovarian 108% | OVCAR-5 ovarian 107% | OVCAR-4 ovarian 95.8% | IGROV1 ovarian 89.5% | OVCAR-3 ovarian 109% | HS 578T breast 93.2% | NCI/ADR-RES ovarian 90.6%

CCCCc1ccc(Nc2ccc(Nc3ccc(CCCC)cc3S(=O)(=O)O)c3c2C(=O)c2ccccc2C3=O)c(S(=O)(=O)O)c1
active: IGROV1 ovarian -16.9%
inactive: SK-MEL-2 melanoma 67.1% | SN12C renal 91% | UO-31 renal 66.5% | TK-10 renal 114% | ACHN renal 94.5% | CAKI-1 renal 95.6% | CCRF-CEM leukemia 80.9% | MOLT-4 leukemia 96.8% | RPMI-8226 leukemia 52% | OVCAR-8 ovarian 99.8% | OVCAR-5 ovarian 97.8% | OVCAR-4 ovarian 99.9% | SK-OV-3 ovarian 91.5% | OVCAR-3 ovarian 103% | HS 578T breast 102% | NCI/ADR-RES ovarian 107%

C=CCSc1nc2ccccc2cc1/C=N/O
inactive: SK-MEL-2 melanoma 84.4% | SN12C renal 89.5% | UO-31 renal 58.9% | TK-10 renal 108% | ACHN renal 87.6% | CAKI-1 renal 75.1% | A498 renal 98% | CCRF-CEM leukemia 95.5% | MOLT-4 leukemia 86.7% | RPMI-8226 leukemia 86.7% | OVCAR-8 ovarian 89.6% | OVCAR-5 ovarian 78.6% | OVCAR-4 ovarian 107% | SK-OV-3 ovarian 68.2% | IGROV1 ovarian 74.1% | OVCAR-3 ovarian 92.1% | HS 578T breast 72.2% | NCI/ADR-RES ovarian 97.2%

c1ccc2cc3nc4cc5ccccc5cc4nc3cc2c1
inactive: SK-MEL-2 melanoma 104% | SN12C renal 88.6% | UO-31 renal 89% | TK-10 renal 108% | ACHN renal 97.4% | CAKI-1 renal 113% | A498 renal 107% | RPMI-8226 leukemia 58.6% | OVCAR-5 ovarian 91.6% | OVCAR-4 ovarian 104% | SK-OV-3 ovarian 97.3% | IGROV1 ovarian 86.7% | OVCAR-3 ovarian 96.7% | HS 578T breast 102% | NCI/ADR-RES ovarian 73.4%
active: CCRF-CEM leukemia -24.9%
